Measured values as given in PubChem BioAssay.

Test: basal CRE-LacZ reporter activity in PC12 – cell-based, unstimulated, primary screen (AID 1145)
Conditions: no forskolin, luminescence, 4.5 h, higher = more signal, called active from +8 up or from −8 down

z-score, inactive:
C#CCNC(/C=C/c1ccccc1)CO (centres undefined) -0.237
O=C1C2C=CC(C(O)C(c3ccccc3)c3ccccc3)N(Nc3ccc([N+](=O)[O-])cc3)C2C(=O)N1c1ccccc1 (centres undefined) -0.433
C=C(CCCC)/C(=C/C[C@@H](OC(=O)c1ccncc1)c1ccc(CO)o1)c1cnc2ccccc2c1 2.38
CCc1cccc(NC(=O)O[C@H]2[C@H](OC(=O)Nc3ccccc3)[C@@H](OC(=O)Nc3ccccc3)[C@@H](OC)O[C@@H]2CO)c1 0.344
C=CC[C@]1(C(=O)N2CCCCC2)N=C(c2ccc(OCCCO)cc2)O[C@H]1c1ccccc1N=[N+]=[N-] -0.174
C#C[C@H](O[Si](C#Cc1ccccc1)(C(C)C)C(C)C)c1ccccc1 -0.258
CCOC(=O)C1=CC[C@@H](c2ccccc2)N(S(=O)(=O)c2ccc(C)cc2)[C@H]1C -0.0137
O=C(N1CCCCC1)[C@@]1(CCS(=O)(=O)c2ccccc2)N=C(c2ccc(OCCCO)cc2)O[C@H]1c1ccccc1 0.909
CC(C)(C)OC(=O)CC[C@]1(C(=O)N2CCCCC2)N=C(c2ccc(OCCCO)cc2)O[C@H]1c1ccccc1 1.55
N#Cc1ccc(NN2C(C(O)CCc3ccccc3)C=CC3C(=O)N(c4ccccc4)C(=O)C32)cc1 (centres undefined) -0.905
Cc1ccc(S[C@]2(C(=O)NC3CC3)CC(=O)N(Cc3cc(C(F)(F)F)cc(C(F)(F)F)c3)[C@@H]2c2ccc(CO)cc2)cc1 -0.374
C#CCCCON=C1C[C@@H](O)[C@@H](O)[C@@H]2[C@@H]3C(=O)N(Cc4ccc5c(c4)OCO5)C(=O)[C@@H]3CC[C@@H]12 -0.56
Cc1ccc(S(=O)(=O)N2[C@@H](c3ccccc3)C(C(=O)O)=CC[C@H]2c2ccccc2)cc1 0.0707

Test: forskolin-driven CRE-LacZ activity in PC12 – cell-based, CRE-LacZ reporter, forskolin-stimulated, primary screen (AID 1146);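 also: PC12 cells with 6xCRE LacZ reporter stimulated by forskolin 10 µM; beta-galactosidase reporter signal reflecting CREB driven transcription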
Conditions: luminescence, 4.5 h, higher = more signal, called active from +8 up or from −8 down

z-score, inactive:
COc1cc(CO)cc(I)c1O[C@H]1C=C(C(=O)NCCO)C[C@@H](N(CC2CCCCC2)C(=O)c2cc3ccccc3oc2=O)[C@@H]1O -1.27
C=C(CCCC)/C(=C/C[C@@H](OC(=O)c1ccncc1)c1cccc(OCCO)c1)c1cc(C(=O)OC)ccc1OC -1.47
C=CCC(OC(C)=O)[C@@H]1[C@@H](N(Cc2ccc(-c3ccccc3)cc2)C(=O)c2ccc(-c3ccccc3)cc2)c2cc(OCCCO)ccc2N1C(=O)Cc1ccc(OC)cc1 (some centres undefined) 0.522
CC(=O)NCCCC[C@@H]1NC(=O)[C@H]2C[C@@H](C(=O)NCCCCCCN(C)C)[C@@H](c3ccc(O)cc3)N2C1=O 0.403
Cc1ccc(S[C@]2(C(=O)NC(C)C)CC(=O)N(C3Cc4ccccc4C3)[C@@H]2c2ccc(CO)cc2)cc1 0.978
Cc1ccc(N2C(=O)c3ccccc3[C@](C)(C(=O)NCC(C)C)[C@@H]2c2ccc(CO)cc2)nc1 -0.002
[N-]=[N+]=NCc1ccccc1C[C@]1(C(=O)N2CCCCC2)N=C(c2ccc(OCCCO)cc2)O[C@H]1c1ccccc1CN=[N+]=[N-] 0.102
C=C(CCCC)/C(=C/C[C@H](OC(=O)c1ccncc1)c1cccc(OCCO)c1)c1cc(C(=O)OC)ccc1OC -0.802
O=C(CS)NCCCCCCNC(=O)[C@@H]1C[C@@H]2C(=O)N[C@@H](Cc3ccccc3)C(=O)N2[C@@H]1c1ccc(O)cc1 -0.835
C=C(CCCC)C(=O)CC[C@@H](OC(=O)c1cccnc1)c1cccc(OCCO)c1 -0.315
COc1ccc([C@H]2C[C@H]3C(Br)=C[C@]2(OC)C(=O)[C@]32CO2)cc1 2.58
C=C(C(=O)CC[C@H](OC(=O)c1ccccc1-c1ccccc1C(=O)O)c1ccc(CO)o1)C(C)C 2.42
C#CCCCON=C1C[C@@H](O)[C@@H](O)[C@@H]2[C@@H]3C(=O)N(Cc4ccc5c(c4)OCO5)C(=O)[C@@H]3CC[C@H]12 0.653
COC(=O)c1ccc(C#CC(NP(=O)(c2ccccc2)c2ccccc2)c2ccccc2)cc1 (centres undefined) 1.24
CCOC(=O)C1=CC[C@@H](c2ccc(-c3ccc(OCc4ccccc4)cc3)c(OC)c2)N(S(=O)(=O)c2ccc(C)cc2)[C@H]1c1ccccc1 0.1
CC(c1ccccc1)C(O)C1C=CC2C(=O)N(C)C(=O)C2N1N(c1ccccc1)c1ccccc1 (centres undefined) 0.696
C=C[C@H](OC)[C@@H](OC(=O)Nc1ccc(SC)cc1)c1ccc(O)c(F)c1 -0.362
C=C(CCCC)C(=O)CC[C@@H](OC(C)=O)c1ccccc1OCCO -0.841
CC(=O)NCCCC[C@@H]1NC(=O)[C@H]2C[C@@H](C(=O)NCCCCCCN(C)C)[C@@H](c3cccc(OCCO)c3)N2C1=O 0.172
CCCC=C(CCC)[C@@H](NS(=O)(=O)c1cccc(C(F)(F)F)c1)c1ccc(C(=O)OC)cc1 -0.547
O=C(NCc1ccccc1)[C@@]1(Cc2ccccc2)COC(c2ccc(OCCCO)cc2)=N1 -1.27
[N-]=[N+]=NCc1ccccc1[C@H]1OC(c2ccc(OCCCO)cc2)=N[C@@]1(Cc1ccccc1N=[N+]=[N-])C(=O)NCc1ccccc1 -0.676
NC(=O)NCC#Cc1ccc2c(c1)[C@]1(C(=O)N2)[C@H](C(=O)N2CCCCCCC2)[C@H]2C(=O)O[C@H](c3ccccc3)[C@H](c3ccccc3)N2[C@@H]1c1ccccc1OCCO -1.18
C#CCNC(/C=C/c1ccccc1)CO (centres undefined) 1.39
O=C1C2C=CC(C(O)C(c3ccccc3)c3ccccc3)N(Nc3ccc([N+](=O)[O-])cc3)C2C(=O)N1c1ccccc1 (centres undefined) 0.384
C=C(CCCC)/C(=C/C[C@@H](OC(=O)c1ccncc1)c1ccc(CO)o1)c1cnc2ccccc2c1 0.176
CCc1cccc(NC(=O)O[C@H]2[C@H](OC(=O)Nc3ccccc3)[C@@H](OC(=O)Nc3ccccc3)[C@@H](OC)O[C@@H]2CO)c1 -1.9
C=CC[C@]1(C(=O)N2CCCCC2)N=C(c2ccc(OCCCO)cc2)O[C@H]1c1ccccc1N=[N+]=[N-] -1.18
C#C[C@H](O[Si](C#Cc1ccccc1)(C(C)C)C(C)C)c1ccccc1 6.27
CCOC(=O)C1=CC[C@@H](c2ccccc2)N(S(=O)(=O)c2ccc(C)cc2)[C@H]1C -0.664
O=C(N1CCCCC1)[C@@]1(CCS(=O)(=O)c2ccccc2)N=C(c2ccc(OCCCO)cc2)O[C@H]1c1ccccc1 -0.516
CC(C)(C)OC(=O)CC[C@]1(C(=O)N2CCCCC2)N=C(c2ccc(OCCCO)cc2)O[C@H]1c1ccccc1 -1.85
N#Cc1ccc(NN2C(C(O)CCc3ccccc3)C=CC3C(=O)N(c4ccccc4)C(=O)C32)cc1 (centres undefined) -0.259
Cc1ccc(S[C@]2(C(=O)NC3CC3)CC(=O)N(Cc3cc(C(F)(F)F)cc(C(F)(F)F)c3)[C@@H]2c2ccc(CO)cc2)cc1 0.121
C#CCCCON=C1C[C@@H](O)[C@@H](O)[C@@H]2[C@@H]3C(=O)N(Cc4ccc5c(c4)OCO5)C(=O)[C@@H]3CC[C@@H]12 -0.157
Cc1ccc(S(=O)(=O)N2[C@@H](c3ccccc3)C(C(=O)O)=CC[C@H]2c2ccccc2)cc1 -0.303
